Results published in PubChem BioAssay (NCATS).
A number with no mark means an inactive call. Calls come from the whole dose curve; as a rule, active = well fitted curve in the direction sought with a large enough effect; inconclusive = small, poorly fitted or top-dose-only effect, or another doubt; inactive = no such curve, though single readings can be large or run the other way.

Target: Guanine nucleotide-binding protein G(i) subunit alpha-1 (Homo sapiens) (UniProt P63096)
Assay: qHTS Assay for Inhibitors of RGS12 GoLoco Motif Activity (Green Fluorophore) (AID 879);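 note: 0% = labeled peptide with Gαi1 and full inhibition = labeled peptide alone without protein; negative values mean loss of peptide binding seen as reduced polarization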
Details: Galphai1/FITC-RGS12 GoLoco peptide, fluorescence polarization; series mostly up to 57.1 µM; activity, negative = inhibition: at the top concentration
In short: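 Fluorescence polarization assay: 50 nM Gαi1 with 10 nM FITC-labeled RGS12 GoLoco peptide in 10 mM Tris pH 7.5, 150 mM NaCl, 0.1 mM GDP, 0.05% NP40, 10 min at room temperature with compound.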

Guanine nucleotide-binding protein G(i) subunit alpha-1 (Homo sapiens), sequence (P63096 whole entry, looked up): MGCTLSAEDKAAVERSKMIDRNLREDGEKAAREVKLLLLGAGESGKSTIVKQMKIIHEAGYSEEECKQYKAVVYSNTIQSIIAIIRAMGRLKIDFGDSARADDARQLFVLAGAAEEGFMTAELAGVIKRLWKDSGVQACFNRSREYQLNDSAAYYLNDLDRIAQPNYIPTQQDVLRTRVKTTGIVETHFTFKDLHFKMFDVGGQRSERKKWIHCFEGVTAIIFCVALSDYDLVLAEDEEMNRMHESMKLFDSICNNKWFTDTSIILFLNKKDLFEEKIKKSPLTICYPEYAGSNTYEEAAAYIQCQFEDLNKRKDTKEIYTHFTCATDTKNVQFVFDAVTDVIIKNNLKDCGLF

| Structure (SMILES) | activity, negative = inhibition |
| --- | --- |
| O=[N+]([O-])c1cccc2c(Br)[nH]nc12 | 6.43% |
| Cc1nc(N=Nc2cc(S(=O)(=O)O)c3cc([N+](=O)[O-])cc(S(=O)(=O)O)c3c2)c(COP(=O)(O)O)c(C=O)c1O | -8.3% |
| O=C(O)c1ccccc1Nc1cccc(OCc2ccc3ccccc3n2)c1 | 0.339% |
| Oc1ccc(Cn2cc[nH]c2=S)cc1 | -22% |
| COc1cc(/C=C(\C#N)C(=O)c2ccc(O)c(O)c2)cc(I)c1O | 162% |
| O=C(O)c1cc2cc(F)ccc2[nH]1 | 7.52% |
| O=S(=O)(c1cccc2c(Cl)cccc12)N1CCCNCC1 | -1.98% |
| CCCc1c(-c2ccc(O)cc2)nn(-c2ccc(O)cc2)c1-c1ccc(O)cc1 | -21.8% |
| O=c1[nH]ccc2c(O)cccc12 | -20.9% |
| CCCCCCN(CCCCCC)C(=O)Cc1c(-c2ccc(F)cc2)[nH]c2ccccc12 | -11.6% |
| O=c1onc2cnc3ccccc3n12 | -13.4% |
| C[C@H](NC(=O)/C(C#N)=C/c1ccc(O)c(O)c1)c1ccccc1 | 56.6% |
| N[C@H](C(=O)O)c1cc(O)cc(O)c1 | -11.4% |
| CC[C@H](NC(=O)c1c(C)c(-c2ccccc2)nc2ccccc12)c1ccccc1 | -0.869% |
| CNc1cc(NS(=O)(=O)c2ccc(N)cc2)nc(NC)n1 | -16.3% |
| NCCS(=O)O | -10.3% |
| CCCn1c(=O)c2[nH]c(C3CCCC3)nc2n(CCC)c1=O | 9.88% |
| CC[N+](CC)(CC)CC(=O)Nc1c(C)cccc1C | -4.04% |
| Cn1cc(C(=O)OCC2CCN(CCNS(C)(=O)=O)CC2)c2ccccc21 | 5.2% |
| N#Cc1cc2nc(O)c(O)nc2cc1[N+](=O)[O-] | -16.3% |
